# In the supplement of paper PMC9950053:
# Where a name gives a salt, the structure may show the parent alone.
# Key:
# Conditions in all cases: 10 µM; exposure time: 3 h pre-incubation + 3 h imaging
# [1] = system: Danio rerio larvae (5 dpf); assay: excitability (activity period 17 minus period 16, 1-s interval sound) minus DMSO control (percentage points); higher = more acoustic excitability than DMSO larvae
# Outline: (§1)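 Behavioural measures are expressed in percentage points as the treated group mean minus the control group mean. Groups held 48 larvae and the control held 844. Wild-type zebrafish larvae at 5 dpf received compounds at 10 µM final for 3 h before imaging and throughout 3 h of imaging at 28.5 °C, with frames every 6 s tracked by Z-LaP Tracker. Detections with probability below 0.5 and larvae moving less than 1% of the time were excluded.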
# [2] = system: Danio rerio larvae (5 dpf); assay: combined upward orientation toward moving lines (periods 7-14) minus DMSO control (percentage points); higher = more orientation with moving lines than DMSO larvae
# Outline: as §1
# [3] = system: Danio rerio larvae (5 dpf); assay: combined optomotor response (time in upper well half, down vs up moving lines, periods 7-14) minus DMSO control (percentage points); higher = stronger optomotor response than DMSO larvae
# [4] = system: Danio rerio larvae (5 dpf); assay: habituation (activity change first vs second 5 min of 1-s interval sound, period 17) minus DMSO control (percentage points); higher = larger habituation measure than DMSO larvae
# Outline: as §1
# [5] = system: Danio rerio larvae (5 dpf); assay: 1-h baseline activity (% time moving, periods 1-6) minus DMSO control (percentage points); higher = more locomotor activity than DMSO larvae
# Outline: as §1
# [6] = system: Danio rerio larvae (5 dpf); assay: startle (activity period 16 minus period 15, 20-s interval sound) minus DMSO control (percentage points); higher = stronger startle response than DMSO larvae
# Outline: as §1
smiles,measurement,setting,value
CCOC(=O)[C@H](CCc1ccccc1)N[C@@H](C)C(=O)N1[C@H](C(=O)O)C[C@@H]2CCC[C@@H]21 [Ramipril],excitability,[1],6.38
same,combined upward orientation toward moving lines,[2],-5.05
same,combined optomotor response,[3],3.49
Nc1ncn([C@H]2C[C@H](O)[C@@H](CO)O2)c(=O)n1 [Decitabine],combined upward orientation toward moving lines,[2],-6.22
same,combined optomotor response,[3],3.77
CC(C)c1nc(N(C)S(C)(=O)=O)nc(-c2ccc(F)cc2)c1/C=C/[C@@H](O)C[C@@H](O)CC(=O)O [Rosuvastatin calcium],excitability,[1],-2.24
same,combined optomotor response,[3],6.26
CCCc1nc(C(C)(C)O)c(C(=O)O)n1Cc1ccc(-c2ccccc2-c2nnn[nH]2)cc1 [Olmesartan],habituation,[4],2.6
same,combined optomotor response,[3],1.99
C[C@]12CCC(=O)C=C1CC[C@@H]1[C@@H]2[C@@H](O)C[C@@]2(C)[C@H]1CC[C@]2(O)C(=O)CO [Hydrocortisone],1-h baseline activity,[5],1.95
same,habituation,[4],4.44
same,combined optomotor response,[3],4.58
CCOC(=O)C1=C(COCCN)NC(C)=C(C(=O)OC)C1c1ccccc1Cl (stereo not drawn) [Amlodipine besylate],habituation,[4],-2.71
O=C(NCC1CCCCN1)c1cc(OCC(F)(F)F)ccc1OCC(F)(F)F (stereo not drawn) [Flecainide acetate],startle,[6],4.84
same,combined optomotor response,[3],2.85
Cc1nnc(C(C)C)n1C1C[C@H]2CC[C@@H](C1)N2CC[C@H](NC(=O)C1CCC(F)(F)CC1)c1ccccc1 (stereo in doubt) [Maraviroc],excitability,[1],6.13
same,combined optomotor response,[3],0.791
Nc1nc2c(ncn2COCCO)c(=O)[nH]1 [Acyclovir],1-h baseline activity,[5],-2.63
CC(=O)O[C@]1(C(C)=O)CC[C@H]2[C@@H]3C=C(C)C4=CC(=O)CC[C@]4(C)[C@H]3CC[C@@]21C [Megestrol Acetate],1-h baseline activity,[5],-13.7
same,combined optomotor response,[3],-8.35
Cc1ccccc1C(=O)Nc1ccc(C(=O)N2CCCC(O)c3cc(Cl)ccc32)c(C)c1 (stereo not drawn) [Tolvaptan],1-h baseline activity,[5],0.214
same,habituation,[4],2.26
same,combined optomotor response,[3],4.13
CC(C)C(=O)OCC(=O)[C@@]12O[C@H](C3CCCCC3)O[C@@H]1C[C@H]1[C@@H]3CCC4=CC(=O)C=C[C@]4(C)[C@H]3[C@@H](O)C[C@@]12C [Ciclesonide],1-h baseline activity,[5],-10.2
same,combined optomotor response,[3],1.14
CCOc1nc2cccc(C(=O)O)c2n1Cc1ccc(-c2ccccc2-c2nnn[nH]2)cc1 [Candesartan],habituation,[4],5.98
same,combined optomotor response,[3],7.2
CCOC(=O)c1ncn2c1CN(C)C(=O)c1cc(F)ccc1-2 [Flumazenil],1-h baseline activity,[5],1.03
same,combined optomotor response,[3],3.13
NC(=O)c1ncn([C@@H]2O[C@H](CO)[C@@H](O)[C@H]2O)n1 [Ribavirin],excitability,[1],3.28
same,combined optomotor response,[3],5.43
CC/C(=C(\c1ccccc1)c1ccc(OCCN(C)C)cc1)c1ccccc1 [Tamoxifen citrate],startle,[6],-1.09
same,combined optomotor response,[3],-10.7
CN1CCC[C@@H]1CCO[C@](C)(c1ccccc1)c1ccc(Cl)cc1 [Clemastine fumarate],excitability,[1],12.9
same,combined optomotor response,[3],7.99
Clc1ccccc1C(c1ccccc1)(c1ccccc1)n1ccnc1 [Clotrimazole],excitability,[1],11.3
same,combined optomotor response,[3],-7.18
CC(=O)Oc1ccccc1C(=O)O [Aspirin],habituation,[4],-4.51
same,combined optomotor response,[3],-1.47
Nc1cc(N2CCCCC2)nc(N)[n+]1[O-] [Minoxidil],1-h baseline activity,[5],1.13
same,habituation,[4],7.65
same,combined optomotor response,[3],-1.34
CCCCNc1cc(C(=O)O)cc(S(N)(=O)=O)c1Oc1ccccc1 [Bumetanide],1-h baseline activity,[5],3
same,combined optomotor response,[3],9.27
COc1c(C)c2c(c(O)c1C/C=C(\C)CCC(=O)OCCN1CCOCC1)C(=O)OC2 [Mycophenolate mofetil],1-h baseline activity,[5],-3.96
same,combined optomotor response,[3],12.9
Nc1nc(Cl)nc2c1ncn2[C@@H]1O[C@H](CO)[C@@H](O)[C@@H]1F [Clofarabine],startle,[6],5.12
same,combined optomotor response,[3],4.66
CN1CC(=O)N2[C@H](c3ccc4c(c3)OCO4)c3[nH]c4ccccc4c3C[C@@H]2C1=O [Tadalafil],excitability,[1],5.81
same,combined optomotor response,[3],-1.2
Clc1ccc(COC(Cn2ccnc2)c2ccc(Cl)cc2Cl)c(Cl)c1 (stereo not drawn) [Miconazole nitrate],startle,[6],5.64
same,combined optomotor response,[3],-12.3
COC(c1ccccc1)(c1ccccc1)[C@H](Oc1nc(C)cc(C)n1)C(=O)O [Ambrisentan],habituation,[4],4.59
same,combined optomotor response,[3],0.559
CS(=O)(=O)CCNCc1ccc(-c2ccc3ncnc(Nc4ccc(OCc5cccc(F)c5)c(Cl)c4)c3c2)o1 [Lapatinib],excitability,[1],15.5
same,combined optomotor response,[3],-2.06
CC(C)Nc1cccnc1N1CCN(C(=O)c2cc3cc(NS(C)(=O)=O)ccc3[nH]2)CC1 [Delavirdine mesylate],excitability,[1],2.93
same,combined optomotor response,[3],-0.694
CC(C)C(=O)Nc1ccc([N+](=O)[O-])c(C(F)(F)F)c1 [Flutamide],habituation,[4],-15.4
same,combined optomotor response,[3],-12.4
CC(C)(C(=O)c1cccnc1)c1cccnc1 [Metyrapone],1-h baseline activity,[5],-9.17
same,habituation,[4],0.481
same,combined optomotor response,[3],-5.86
CCOc1ccccc1OCCN[C@H](C)Cc1ccc(OC)c(S(N)(=O)=O)c1 [Tamsulosin hydrochloride],1-h baseline activity,[5],3.66
same,combined optomotor response,[3],4.93
C=CC(=O)N1CCC[C@@H](n2nc(-c3ccc(Oc4ccccc4)cc3)c3c(N)ncnc32)C1 [Ibrutinib],excitability,[1],-1.71
same,combined optomotor response,[3],5.02
Cc1cc(C2CCCCC2)n(O)c(=O)c1 [Ciclopirox],excitability,[1],5.61
same,combined optomotor response,[3],5.45
Cc1ccsc1C(=CCCN1CCC[C@@H](C(=O)O)C1)c1sccc1C [Tiagabine hydrochloride],1-h baseline activity,[5],7.89
same,combined optomotor response,[3],8.29
Cc1nc(Nc2ncc(C(=O)Nc3c(C)cccc3Cl)s2)cc(N2CCN(CCO)CC2)n1 [Dasatinib],excitability,[1],17.4
same,combined optomotor response,[3],-2.04
